Test [1] concerns the target Lysosomal acid glucosylceramidase (Homo sapiens) (UniProt P04062). Briefly: Glucocerebrosidase-p2 (AID 348; in the data active = potency below about 10 µM; note: potency is the fitted concentration of half-maximal effect). Particulars: purified GBA, blue fluorogenic substrate, 40 min. The method, boiled down:
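Compounds titrated from 0.6 nM upwards against 0.2 nM enzyme in pH 5.9 citric acid/KH2PO4, taurocholate, tween-20; blue fluorogenic substrate 80 uM, 40 min room temperature, stopped and read Ex 365/Em 440 for AC50.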

The nature of test [2]: AP1 Signaling Pathway (AID 357; active = well fitted curve in either direction with a large enough effect, not every such curve was filed as active; note: % is set by controls: 0 for no effect and ±100 for the full control effect). As to conditions: ME-180 AP-1-bla reporter, EGF-induced, beta-lactamase ratio, 5 h; at 7.69 µM (top of the series) unless noted. The method, boiled down: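 AP-1-bla ME-180 cells with beta-lactamase reporter under AP-1 response element, stimulated with EC50 EGF; compounds titrated, 5 hours at 37 degrees Celsius. CCF4 read at 460/530 nm ratio; positive and negative modulators judged by AC50.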

For test [3], the target named is Cytochrome P450 1A2 (Homo sapiens) (UniProt P05177). Briefly: p450-cyp1a2 (AID 410; calls by dose curve; note: potency is the fitted concentration of half-maximal effect;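 for activity change, negative = inhibition: -100% = full effect of reference inhibitor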). As to conditions: recombinant CYP1A2, luciferin-ME demethylation, luminescence; series mostly up to 57 µM. The procedure, abridged:
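Inhibition was calculated relative to 57 uM furafylline (full inhibition). The reaction used human CYP1A2 at 20nM with Luciferin-ME at its Km, 100uM, driven by an NADPH-regenerating system for 60 min at room temperature.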

Test [4] in a line: NFAT Signaling Pathway (AID 444; active = well fitted curve in either direction with a large enough effect, not every such curve was filed as active;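 note: carbachol stimulus at about its EC50 of 1 µM final; % is set by controls: 0 for no effect and ±100 for the full control effect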). Particulars: Jurkat NFAT-bla M1, carbachol, beta-lactamase ratio, 5 h; at 7.69 µM (top of the series) unless noted. The method, boiled down:
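Read-out: CCF4 FRET ratio (460 nm/530 nm) after 1 h RT dye loading, used for %activity and AC50 from titration series. Cells: Jurkat NFAT-β-lactamase/M1 line, treated with compound plus 1 uM carbachol for 5 h, 37 °C.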

A short description of test [5]: Stat Signaling Pathway (AID 446; active = well fitted curve in either direction with a large enough effect, not every such curve was filed as active;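 note: ME-180 cervical cancer cells given 40 pM IL-6 alongside compound; SIE-controlled beta-lactamase reporter measured as 460/530 nm FRET emission ratio; % is set by controls: 0 for no effect and ±100 for the full control effect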). Particulars: ME-180 SIE beta-lactamase reporter, IL-6 stimulated, 5 h; at 7.69 µM (top of the series) unless noted. The method, boiled down:
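Screening format detects activators and inhibitors alike: ME-180 SIE-bla cells stimulated at 40 pM IL-6 for 5 hrs with compound, then dual-emission beta-lactamase read at 405 nm excitation.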

For test [6], the target named is Glucocorticoid receptor (Homo sapiens) (UniProt P04150). Put plainly: GR-GFP Redistribution (AID 450;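 active = compounds whose dose series gives a full or clear partial fitted curve of increased nuclear translocation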; note: potency is the fitted concentration of half-maximal effect). Particulars: U2OS GR-GFP nuclear translocation, laser cytometry, 2 h.
The target is the same in test [7]. Briefly: GR-EFC Redistribution (AID 451; calls by dose curve; note: potency is the fitted concentration of half-maximal effect). Particulars: CHO-K1 GR-EFC translocation, beta-gal luminescence, 2 h. The procedure, abridged: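 Translocation of GR-ED fusion to nuclear EA restores b-gal, read by luminescence after 1 h room-temperature detection. Engineered CHO-K1 biosensor cells, 1,000/well, exposed 2 h at 37 C to titrations up to 46 uM final.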
In test [8] the target is Mitogen-activated protein kinase 10 (Mus musculus) (UniProt Q61831). Put plainly: JNK3 AlphaScreen Assay (AID 530; active = well fitted curve in either direction with a large enough effect, not every such curve was filed as active;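 note: kinase came from lysate of stimulated human HepG2 cells; signal reports phosphorylation of biotinylated GST-cJun 1-79 at Ser73 with 10 µM ATP; % is set by controls: 0 for no effect and ±100 for the full control effect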). Particulars: JNK3 lysate, c-Jun phosphorylation; series mostly up to 57.1 µM. The method, boiled down: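 Room-temperature AlphaScreen kinase assay; pre-activated HepG2 lysate as JNK3 source, biotin-GST-cJun(1-79) substrate, 10 uM ATP, compound 15 min preincubation.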

In test [9] the target is Cytochrome P450 3A4 (Homo sapiens) (UniProt P08684). Briefly: qHTS Assay for Activators of Cytochrome P450 3A4 (AID 885). Note: nearly all actives have a fitted effect of over 65% in size. As to conditions: recombinant CYP3A4, Luciferin-PPXE luminescence, 60 min; series mostly up to 57.1 µM. The procedure, abridged: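 Steps: enzyme/substrate mix dispensed; compound added, 10 min RT; NADPH regeneration solution added, 60 min RT; luciferin detection buffer stops reaction; 20 min later luminescence measured.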

A short description of test [10]: qHTS Assay for Lipid Storage Modulators (AID 1519; calls by dose curve). Particulars: Drosophila S3 cells, BODIPY lipid droplet/cell ratio, laser cytometry, cells loaded with oleic acid; for activity change, negative = inhibition: at 57.5 µM (top of the series). The method, boiled down:
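Cells seeded at 5,000 per well were treated with compounds over a concentration series and loaded with oleic acid (400 uM, as added). Lipid droplet fluorescence (488 nm excitation, 500-530 nm channel) was read by laser-scanning cytometry and normalized to 20 uM Triacsin C.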
For orientation: Quantitative high-throughput screening tests each substance at several concentrations.

The target in test [11] is Dual specificity protein kinase CLK4 (Homo sapiens) (UniProt Q9HAZ1). Put plainly: qHTS Assay for Inhibitors of CDC-like Kinase 4 (ADP-FP Assay) (AID 1795). Note: % is set by controls: 0 for no effect and ±100 for the full control effect; nearly all actives have a fitted effect of over 60% in size. Particulars: Transcreener ADP fluorescence polarization; series mostly up to 50 µM. The method, boiled down: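 Recombinant human Clk4 (6.25 nM) phosphorylated RS repeat peptide (100 uM) with 1 uM ATP in Tris pH 7.5/MgCl2/EGTA/DTT/Triton buffer for one hour. ADP was quantified by Transcreener competitive fluorescence polarization against an ADP calibration curve.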

The target in test [12] is Ubiquitin carboxyl-terminal hydrolase 1 (Homo sapiens) (UniProt O94782). Put plainly: Inhibitors of USP1/UAF1: Pilot qHTS (AID 504865).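 Note: rhodamine fluorescence freed from ubiquitin-rhodamine substrate followed over time; top concentration of the series differs between compounds; % is set by controls: 0 for no effect and ±100 for the full control effect; nearly all actives have a fitted effect of over 35% in size.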 Particulars: purified USP1/UAF1, Ub-rhodamine cleavage fluorescence; series mostly up to 54.9 µM. The procedure, abridged: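 USP1/UAF1 complex (1nM) preincubated with compound 15 min at room temperature, then Ub-Rho substrate (150nM final) added. Fluorescence read kinetically at 480/540 nm, 6 reads every 60 seconds. Buffer: 50mM HEPES pH 7.8, 0.5mM EDTA, 0.1 mg/ml BSA, 1mM TCEP, 0.01% Tween-20.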

Test [13] in a line: Primary qHTS for small molecule stabilizers of the endoplasmic reticulum resident proteome: Secreted ER Calcium Modulated Protein (SERCaMP) assay (AID 1508630). Note: % is set by controls: 0 for no effect and ±100 for the full control effect. As to conditions: SH-SY5Y GLuc-SERCaMP (Gaussia luciferase released on ER calcium loss) secretion, thapsigargin, luminescence; series mostly up to 38.4 µM. The procedure, abridged: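 GLuc-SERCaMP-expressing SH-SY5Y cells, pretreated 16 h with compound, are challenged with thapsigargin to empty ER calcium stores; after 4 h, coelenterazine is added directly to the medium and luminescence is imaged.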

In test [14] the target is Cytochrome P450 3A4 (Homo sapiens) (UniProt P08684). Put plainly: qHTS Assay for Inhibitors and Substrates of Cytochrome P450 3A4 (AID 884). Note: potency is the fitted concentration of half-maximal effect; nearly all actives have a fitted effect of over 50% in size. As to conditions: recombinant CYP3A4, Luciferin-PPXE luminescence; series mostly up to 57.1 µM. The procedure, abridged: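 20 nM human CYP3A4 with 25 uM Luciferin-PPXE (at KM) in 200 mM KPO4, preincubated 10 min with compound; NADPH regeneration started a 60 min RT reaction. Luciferin detected by luminescence, normalized to 57 uM ketoconazole as full inhibition.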

The target in test [15] is Cytochrome P450 2C19 (Homo sapiens) (UniProt P33261). Put plainly: qHTS Assay for Inhibitors and Substrates of Cytochrome P450 2C19 (AID 899). Note: potency is the fitted concentration of half-maximal effect; nearly all actives have a fitted effect of over 60% in size. Particulars: recombinant CYP2C19, luciferin-H EGE luminescence; series mostly up to 57.1 µM. The procedure, abridged:
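5nM enzyme + 10uM Luciferin-H EGE (=KM), 50mM KPO4; cpd pin-transferred, 10 min 37C; NADPH regen, 60 min 37C; stopped w/ luciferin detection reagent, 20 min; luminescence. Normalized to 57uM ketoconazole (AC100).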

Test [16] deals with 3',5'-cyclic-AMP phosphodiesterase 4B (Homo sapiens) (UniProt Q07343). Put plainly: qHTS Assay for Inhibitors of PDE-IV (AID 607; active = well fitted activation curve with a large enough effect in the main read-out, with a control signal flat, not every such curve was filed as active; note: % of control where 0% means no effect). Particulars: HEK293 ACTOne CNG channel cells, membrane potential fluorescence; series mostly up to 22.9 µM. The procedure, abridged: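 The readout is membrane depolarisation from a cAMP-sensing CNG channel, detected with a potential dye at ex 535/em 590. Cells were HEK293-derived (endogenous PDE-IV) at 1000 cells/well, titrated up to 22.9 uM final.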

The nature of test [17]: qHTS Assay for Identification of Small Molecule Agonists for Hypoxia Response Element Signaling Pathway (AID 914; active = well fitted activation curve with a large enough effect in the signal ratio, with a control signal flat, not every such curve was filed as active; the % refers to the signal ratio; note: potency is the fitted concentration of half-maximal effect). Particulars: ME-180 (cervical carcinoma) HRE-bla reporter, beta-lactamase ratio, CoCl2, 17 h; activation: stronger effect = higher value. The procedure, abridged: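 Cells were plated overnight, pin-dosed with compound in a titration series, co-stimulated with EC50 CoCl2 and incubated 17 hours at 37 degrees Celsius. CCF4 substrate was then loaded, and AC50 values came from the 460nm/530nm ratio.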

The target of test [18] is Dual specificity protein kinase CLK4 (Homo sapiens) (UniProt Q9HAZ1). Briefly: qHTS Assay for Inhibitors of CDC-like Kinase 4 (ADP-Glo Assay) (AID 1771). Note: nearly all actives have a fitted effect of over 70% in size. Note: potency is the fitted concentration of half-maximal effect. As to conditions: recombinant CLK4, ADP-Glo luminescence; series mostly up to 80 µM. The procedure, abridged:
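Kinase reaction: Clk4 at 25 nM, RS repeat peptide substrate at 100 uM, ATP at 1 uM, 1 hr, room temperature. Product ADP detected as luciferase signal via ADP-Glo.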

The mark [19] stands for this setting: measured here: cell count channel max response.
The mark [20] stands for this setting: measured here: lipid channel max response.

Records with an inconclusive call do not appear. Active and inactive are the calls of the source. Unless noted, calls come from the whole dose curve; as a rule, active = well fitted curve in the direction sought with a large enough effect; inconclusive = small, poorly fitted or top-dose-only effect, or another doubt; inactive = no such curve, though single readings can be large; an effect the other way counts as inactive or inconclusive.

Chain of Dual specificity protein kinase CLK4 (Homo sapiens) (Q9HAZ1 whole entry, looked up): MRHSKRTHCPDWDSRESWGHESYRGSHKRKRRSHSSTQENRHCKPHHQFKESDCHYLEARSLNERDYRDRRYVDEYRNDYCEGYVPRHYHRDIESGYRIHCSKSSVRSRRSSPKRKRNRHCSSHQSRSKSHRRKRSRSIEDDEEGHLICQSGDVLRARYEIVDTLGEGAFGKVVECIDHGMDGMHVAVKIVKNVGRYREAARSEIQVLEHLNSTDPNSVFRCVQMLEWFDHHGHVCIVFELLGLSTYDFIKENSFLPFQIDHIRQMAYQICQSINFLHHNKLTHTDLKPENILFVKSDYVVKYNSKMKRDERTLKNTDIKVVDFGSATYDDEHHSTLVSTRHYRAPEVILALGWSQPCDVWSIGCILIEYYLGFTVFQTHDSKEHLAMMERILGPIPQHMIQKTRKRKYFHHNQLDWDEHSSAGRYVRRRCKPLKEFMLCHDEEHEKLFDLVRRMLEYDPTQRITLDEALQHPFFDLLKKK
Chain of Lysosomal acid glucosylceramidase (Homo sapiens) (P04062 whole entry, looked up): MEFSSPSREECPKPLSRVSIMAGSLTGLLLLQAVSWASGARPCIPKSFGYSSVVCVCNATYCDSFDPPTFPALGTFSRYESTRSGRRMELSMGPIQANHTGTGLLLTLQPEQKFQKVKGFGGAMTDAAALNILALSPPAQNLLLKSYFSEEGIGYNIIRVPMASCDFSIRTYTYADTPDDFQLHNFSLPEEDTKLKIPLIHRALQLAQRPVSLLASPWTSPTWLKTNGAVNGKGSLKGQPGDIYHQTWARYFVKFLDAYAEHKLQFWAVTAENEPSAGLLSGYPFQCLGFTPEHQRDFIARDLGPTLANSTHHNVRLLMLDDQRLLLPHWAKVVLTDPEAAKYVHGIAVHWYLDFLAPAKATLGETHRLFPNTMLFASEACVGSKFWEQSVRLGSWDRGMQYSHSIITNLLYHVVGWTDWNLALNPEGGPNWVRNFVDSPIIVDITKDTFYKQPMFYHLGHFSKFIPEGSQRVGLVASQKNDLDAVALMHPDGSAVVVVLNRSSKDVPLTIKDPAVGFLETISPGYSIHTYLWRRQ
Chain of Cytochrome P450 3A4 (Homo sapiens) (P08684 whole entry, looked up): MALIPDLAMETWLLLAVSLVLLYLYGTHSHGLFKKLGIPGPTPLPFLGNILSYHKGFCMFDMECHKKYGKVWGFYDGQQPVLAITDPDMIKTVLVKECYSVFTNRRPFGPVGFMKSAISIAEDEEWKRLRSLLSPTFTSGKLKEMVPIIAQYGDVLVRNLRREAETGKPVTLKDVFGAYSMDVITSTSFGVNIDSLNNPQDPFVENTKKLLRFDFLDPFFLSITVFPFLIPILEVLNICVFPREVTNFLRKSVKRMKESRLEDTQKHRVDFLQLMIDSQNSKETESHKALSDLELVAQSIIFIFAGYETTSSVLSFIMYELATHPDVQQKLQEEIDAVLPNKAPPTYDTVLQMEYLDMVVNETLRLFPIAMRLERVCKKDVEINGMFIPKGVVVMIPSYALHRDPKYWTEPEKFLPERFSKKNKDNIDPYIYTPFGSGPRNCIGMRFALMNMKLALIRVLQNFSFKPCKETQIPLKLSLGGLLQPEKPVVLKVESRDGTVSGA
Chain of Cytochrome P450 1A2 (Homo sapiens) (P05177 whole entry, looked up): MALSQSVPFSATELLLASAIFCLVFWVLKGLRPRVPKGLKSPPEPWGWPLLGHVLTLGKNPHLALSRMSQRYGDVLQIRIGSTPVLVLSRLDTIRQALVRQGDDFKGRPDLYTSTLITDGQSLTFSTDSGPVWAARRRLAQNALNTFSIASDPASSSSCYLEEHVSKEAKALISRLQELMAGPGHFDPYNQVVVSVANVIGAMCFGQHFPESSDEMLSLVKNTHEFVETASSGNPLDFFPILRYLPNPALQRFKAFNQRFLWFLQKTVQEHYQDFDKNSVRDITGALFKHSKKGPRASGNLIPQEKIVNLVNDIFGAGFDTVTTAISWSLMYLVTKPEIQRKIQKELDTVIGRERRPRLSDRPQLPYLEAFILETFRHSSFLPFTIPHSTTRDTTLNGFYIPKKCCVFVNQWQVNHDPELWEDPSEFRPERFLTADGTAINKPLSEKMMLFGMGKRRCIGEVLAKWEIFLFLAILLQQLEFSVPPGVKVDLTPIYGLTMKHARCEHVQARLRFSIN
Chain of Ubiquitin carboxyl-terminal hydrolase 1 (Homo sapiens) (O94782 whole entry, looked up): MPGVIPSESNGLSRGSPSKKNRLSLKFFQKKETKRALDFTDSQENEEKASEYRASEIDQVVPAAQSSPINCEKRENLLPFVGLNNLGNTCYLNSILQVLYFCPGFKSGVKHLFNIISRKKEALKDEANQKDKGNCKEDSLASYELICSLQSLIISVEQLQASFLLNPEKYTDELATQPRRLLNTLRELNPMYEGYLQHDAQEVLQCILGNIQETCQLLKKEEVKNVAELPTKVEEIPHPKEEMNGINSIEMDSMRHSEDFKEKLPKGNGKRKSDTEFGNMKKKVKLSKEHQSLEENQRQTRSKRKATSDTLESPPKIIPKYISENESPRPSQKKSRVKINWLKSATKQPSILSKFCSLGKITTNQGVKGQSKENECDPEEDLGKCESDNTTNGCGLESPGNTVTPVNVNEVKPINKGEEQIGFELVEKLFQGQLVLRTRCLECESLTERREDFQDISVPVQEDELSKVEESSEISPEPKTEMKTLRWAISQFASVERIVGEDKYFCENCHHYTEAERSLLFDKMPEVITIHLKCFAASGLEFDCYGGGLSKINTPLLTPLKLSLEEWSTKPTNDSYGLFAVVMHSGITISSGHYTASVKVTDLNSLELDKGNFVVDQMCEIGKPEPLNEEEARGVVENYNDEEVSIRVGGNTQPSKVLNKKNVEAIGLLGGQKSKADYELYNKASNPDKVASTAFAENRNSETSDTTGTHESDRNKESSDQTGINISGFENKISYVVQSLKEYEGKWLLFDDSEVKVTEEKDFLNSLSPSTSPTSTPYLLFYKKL
Chain of Glucocorticoid receptor (Homo sapiens) (P04150 whole entry, looked up, the tested form may be a part): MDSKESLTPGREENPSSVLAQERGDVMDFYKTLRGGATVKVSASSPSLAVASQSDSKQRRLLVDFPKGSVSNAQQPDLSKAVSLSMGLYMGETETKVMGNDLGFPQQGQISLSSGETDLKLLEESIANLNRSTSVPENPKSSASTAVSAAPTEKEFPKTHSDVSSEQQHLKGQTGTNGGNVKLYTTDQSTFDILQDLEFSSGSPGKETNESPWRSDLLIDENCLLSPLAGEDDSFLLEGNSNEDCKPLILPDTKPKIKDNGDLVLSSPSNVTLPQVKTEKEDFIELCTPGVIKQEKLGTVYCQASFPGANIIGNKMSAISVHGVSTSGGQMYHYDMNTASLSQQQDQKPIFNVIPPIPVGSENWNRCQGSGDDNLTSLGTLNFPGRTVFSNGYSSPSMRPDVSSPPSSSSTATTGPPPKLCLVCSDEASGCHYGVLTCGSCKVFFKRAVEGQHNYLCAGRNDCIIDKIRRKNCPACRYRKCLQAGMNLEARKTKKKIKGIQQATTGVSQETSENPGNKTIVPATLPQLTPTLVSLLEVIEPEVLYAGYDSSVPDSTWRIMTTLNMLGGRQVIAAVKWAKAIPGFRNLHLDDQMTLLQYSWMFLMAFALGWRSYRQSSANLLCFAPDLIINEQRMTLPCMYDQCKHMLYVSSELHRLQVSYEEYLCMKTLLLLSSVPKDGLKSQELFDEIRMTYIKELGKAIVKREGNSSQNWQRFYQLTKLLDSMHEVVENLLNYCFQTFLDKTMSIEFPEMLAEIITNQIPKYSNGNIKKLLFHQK
Chain of 3',5'-cyclic-AMP phosphodiesterase 4B (Homo sapiens) (Q07343 whole entry, looked up): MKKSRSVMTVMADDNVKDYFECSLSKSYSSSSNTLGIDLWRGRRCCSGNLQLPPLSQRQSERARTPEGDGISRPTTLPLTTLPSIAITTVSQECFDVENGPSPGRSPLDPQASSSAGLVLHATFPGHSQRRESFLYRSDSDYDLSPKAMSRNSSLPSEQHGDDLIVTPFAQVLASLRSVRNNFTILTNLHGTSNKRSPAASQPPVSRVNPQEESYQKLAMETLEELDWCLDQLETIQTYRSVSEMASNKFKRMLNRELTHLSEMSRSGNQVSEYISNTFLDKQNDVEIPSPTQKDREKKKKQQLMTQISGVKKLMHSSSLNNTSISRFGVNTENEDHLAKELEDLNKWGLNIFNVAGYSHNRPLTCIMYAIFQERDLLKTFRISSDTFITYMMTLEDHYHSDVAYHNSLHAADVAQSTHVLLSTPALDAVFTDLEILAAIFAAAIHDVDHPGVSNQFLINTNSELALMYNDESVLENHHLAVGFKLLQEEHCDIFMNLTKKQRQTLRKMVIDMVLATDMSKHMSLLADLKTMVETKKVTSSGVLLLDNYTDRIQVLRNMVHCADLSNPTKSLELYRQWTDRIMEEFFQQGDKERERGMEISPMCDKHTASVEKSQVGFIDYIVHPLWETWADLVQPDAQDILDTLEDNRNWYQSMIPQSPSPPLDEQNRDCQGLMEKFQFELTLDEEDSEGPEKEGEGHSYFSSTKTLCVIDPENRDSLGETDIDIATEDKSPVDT
Chain of Cytochrome P450 2C19 (Homo sapiens) (P33261 whole entry, looked up): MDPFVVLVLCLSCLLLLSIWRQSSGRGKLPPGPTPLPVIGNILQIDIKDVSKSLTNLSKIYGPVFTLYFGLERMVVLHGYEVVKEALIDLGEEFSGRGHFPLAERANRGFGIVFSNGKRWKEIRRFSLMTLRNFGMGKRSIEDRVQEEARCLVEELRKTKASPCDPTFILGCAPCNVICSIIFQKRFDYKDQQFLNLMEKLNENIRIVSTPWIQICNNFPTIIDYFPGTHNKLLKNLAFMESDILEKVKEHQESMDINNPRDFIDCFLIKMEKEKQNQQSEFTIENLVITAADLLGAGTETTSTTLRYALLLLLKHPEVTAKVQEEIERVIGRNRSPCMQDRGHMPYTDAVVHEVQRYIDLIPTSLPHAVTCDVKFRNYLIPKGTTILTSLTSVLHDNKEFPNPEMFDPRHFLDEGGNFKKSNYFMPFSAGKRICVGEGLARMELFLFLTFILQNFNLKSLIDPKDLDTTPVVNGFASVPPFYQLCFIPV

On to `CCNc1ncc2nc(C)c(=O)n(Cc3cccs3)c2n1`, for which the Potency in test [1] was > 11.4 µM (inactive); in test [3], 2 µM (active); in test [6], > 9.22 µM (inactive); in test [7], > 46 µM (inactive). Also, the values for the activity change, negative = inhibition in test [2], in [4] and in [10] were 19% (inactive), -12.9% (inactive) and 6.19% (inactive), respectively. In addition, in [5], the activity, negative = inhibition is -7.43% (inactive). Further, the molecule was called inactive in test [8]. Further, the Potency result in test [9], in test [11], in test [12] and in test [13] was “inactive” throughout. Besides, the max response in test [10] (setting [19]) is -9.24%; in test [10] (setting [20]), -5.88%.
As for `N#Cc1cccc(-c2cncnc2NCc2cccs2)c1`, the Potency is > 11.4 µM (inactive) in [1]; 1.58 µM (active) in test [3]; > 46 µM (inactive) in test [6]; > 46 µM (inactive) in test [7]; 1.26 µM (active) in test [14]; 7.94 µM (active) in test [15]. For the same molecule, the figures for the activity change, negative = inhibition in test [2], in test [4] and in test [10] were -2.15% (inactive), -0.972% (inactive) and 6.17% (inactive), respectively. Further, the activity, negative = inhibition in test [5] is 3.27% (inactive). In addition, the result in test [8] was inactive. The Potency entry in [9], in [11], in test [12] and in [13] was “inactive” throughout. Besides, the max response in test [10] (setting [19]) was determined as 15.7%; in test [10] (setting [20]), 18.5%.
Take `CCNc1ncc2nc(C)c(=O)n(C)c2n1`: the Potency in test [1] is > 11.4 µM (inactive); in [3] it was 5.01 µM (active); in [6], > 9.22 µM (inactive); in test [7], > 46 µM (inactive). Further, the activity change, negative = inhibition is -6.84% (inactive) in test [2], 2.38% (inactive) in test [4] and 2.6% (inactive) in test [10]. Besides, the activity, negative = inhibition in test [5] was -8.23% (inactive). In addition, the molecule was called inactive in [8]. The results for the max response in [10] (setting [19]) and in test [10] (setting [20]) were 22.7% and 26.7%, respectively. The Potency entry in [11], in [12] and in [13] was “inactive” each time.
In the case of `CN1CCN(c2ncc3nc(-c4cc(F)cc(F)c4)c(=O)n(CCc4ccccc4)c3n2)CC1`, the Potency in [1] was > 11.4 µM (inactive); in [7], > 46 µM (inactive); in test [17], 3.16 µM (active). Moreover, the Potency entry in test [3], in test [16], in test [9], in [18], in test [11] and in [12] was “inactive” throughout. The Potency result in test [13] was “inactive”. For the same molecule, in test [8], the molecule was classed as inactive. The activity change, negative = inhibition in test [10] is -3.87% (inactive). The max response in [10] (setting [19]) was 10.6%; in [10] (setting [20]), 3.66%.
Take `O=c1cnc2cnc(Nc3ccccc3)nc2n1Cc1ccc(F)cc1`: the Potency in [1] was > 11.4 µM (inactive); in test [3], 1 µM (active); in [6], > 9.22 µM (inactive); in [7] it was > 46 µM (inactive). Moreover, the activity change, negative = inhibition was -17.4% (inactive) in test [2], 3.72% (inactive) in test [4] and 6.15% (inactive) in test [10]. Moreover, the activity, negative = inhibition in test [5] was -3.92% (inactive). Besides, the molecule was called inactive in [8]. In addition, the max response in test [10] (setting [19]) stood at 9.12%; in test [10] (setting [20]), 14.4%. The Potency entry in [11], in [12] and in [13] was “inactive” each time.
Consider `Cn1c(=O)cnc2cnc(OCc3ccccc3)nc21`, for which the Potency is > 11.4 µM (inactive) in test [1], > 9.22 µM (inactive) in test [6], > 46 µM (inactive) in test [7] and 20 µM (active) in test [18]. For the same molecule, the activity change, negative = inhibition in [2] is -10.8% (inactive); in [4] it was 0.699% (inactive); in test [10], 9.09% (inactive). Besides, in test [5], the activity, negative = inhibition was -10.5% (inactive). Besides, the result in test [8] was inactive. Besides, the Potency result in test [16], in test [12] and in test [13] was “inactive” throughout. The results for the max response in [10] (setting [19]) and in [10] (setting [20]) were 18.8% and 26%, respectively.

The values are drawn from PubChem BioAssay (NCATS).
